Several values for one entry are separate records, joined by “and”; a condition that tells them apart may be missing. Equal values may be shown once. Inconclusive results are not listed. Some compounds were tested as several samples or in several runs, with calls that do not always agree. Activity calls are given as the source filed them. Calls come from the whole dose curve; as a rule, active = well fitted inhibition curve with a large enough effect in the repeat runs; inconclusive = weak or mixed curves; inactive = no such curve, though single readings can be large or run the other way.
What follows are molecules tested against Cytochrome P450 2C19 (Homo sapiens) (UniProt P33261) (assay: Cytochrome P450 Family 2 Subfamily C Member 19 (CYP2C19) small molecule antagonists: luciferase reporter qHTS assay (AID 1671197; note: nearly all actives have a fitted effect of over 65% in size)). Conditions: P450-Glo CYP2C19 enzyme, luciferin luminescence, 1 h; series mostly up to 115 µM; activity change, negative = inhibition: at the top concentration.
Method in brief: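 Light output is proportional to CYP2C19 activity: proluciferin substrate is converted to luciferin, then detected by a luciferin detection reagent that also stops the 1 h, 37C NADPH-driven reaction. Ketoconazole serves as positive control.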
% is set by controls: 0 for no effect and ±100 for the full control effect; potency is the fitted concentration of half-maximal effect.

Cytochrome P450 2C19 (Homo sapiens), sequence (P33261 whole entry, looked up): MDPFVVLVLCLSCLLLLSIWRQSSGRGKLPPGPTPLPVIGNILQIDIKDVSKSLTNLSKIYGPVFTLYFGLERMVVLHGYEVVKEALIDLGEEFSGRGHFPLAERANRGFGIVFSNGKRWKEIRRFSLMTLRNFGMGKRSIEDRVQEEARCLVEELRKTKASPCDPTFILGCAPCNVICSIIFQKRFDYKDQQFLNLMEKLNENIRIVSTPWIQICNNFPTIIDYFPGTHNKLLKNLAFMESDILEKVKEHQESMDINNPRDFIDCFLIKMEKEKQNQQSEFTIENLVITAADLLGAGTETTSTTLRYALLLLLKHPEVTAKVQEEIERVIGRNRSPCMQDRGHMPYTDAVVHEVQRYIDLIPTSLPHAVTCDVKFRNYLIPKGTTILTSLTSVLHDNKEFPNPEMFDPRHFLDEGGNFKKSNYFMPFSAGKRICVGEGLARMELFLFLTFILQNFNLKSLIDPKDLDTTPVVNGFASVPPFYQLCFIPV

Row | Compound | activity change, negative = inhibition | Potency
1 | O=C1NCC2(CCN(CCc3ccccc3)CC2)O1 | 20.6% [at 52.9 µM] (inactive) | –
2 | CC(C)(C)c1cc(C(C)(C)C)c(O)c(C(C)(C)C)c1 | – | inactive
3 | O=C(O)c1cccc(C(=O)O)c1 | 4.17% (inactive) | –
4 | O=C(O[C@@H]1Cc2c(O)cc(O)cc2O[C@@H]1c1cc(O)c(O)c(O)c1)c1cc(O)c(O)c(O)c1 | – | 50.4 µM (active) and inactive
5 | CC(=O)OCCOCCOCCOC(C)=O | – | 78.7 µM (active) and inactive
6 | Nc1ccc(O)cc1 | – | 20.8 µM (active) and 34.7 µM (active)
7 | CCCCCCCCCCCCCC[P+](CCCC)(CCCC)CCCC | – | 56.1 µM (active) and 39.9 µM (active)
8 | CCC(C)(Oc1ccc(C2(c3ccc(OC(C)(CC)C(=O)O)cc3)CCCCC2)cc1)C(=O)O (stereo not drawn) | 12.6% [at 52.9 µM] (inactive) | –
9 | C=CC(=O)OCCCCCCCC | -7.29% (inactive) | –
10 | O=C(O)CP(=O)(O)O | -6.53% [at 52.9 µM] (inactive) | –
11 | O=C(O)c1cn(-c2ccc(F)cc2)c2cc(N3CCNCC3)c(F)cc2c1=O | – | inactive
12 | CC1COC(=O)O1 (stereo not drawn) | – | inactive
13 | Cc1cccc([N+](=O)[O-])c1C(=O)O | -6.53% (inactive) | –
14 | CCN1CCCC1CNC(=O)c1cc(S(=O)(=O)CC)c(N)cc1OC (stereo not drawn) | 1.19% [at 52.9 µM] (inactive) | –
15 | N[C@@H]1CONC1=O | -0.11% [at 52.9 µM] (inactive) | –
16 | CCn1c2ccccc2c2cc(N)ccc21 | – | 4.43 µM (active) and 31.7 µM (active) and 12.6 µM (active)
17 | Oc1c(Cl)cc(Cl)c(Cl)c1Cc1c(O)c(Cl)cc(Cl)c1Cl | – | 70.8 µM (active) and 79.6 µM (active) and inactive
18 | COc1ccc(COC(C)=O)cc1 | – | 45.6 µM (active) and inactive

— PubChem BioAssay (Tox21)
